Screening data from PubChem.
DT40 TDP1 no CPT – qHTS for Inhibitors of human tyrosyl-DNA phosphodiesterase 1 (TDP1): qHTS in cells in absence of CPT; DT40 Tdp1-/- hTDP1 cells, no CPT, ATP luminescence, 48 h; Potency, µM (titrated, usually from 46.2 µM), inactives show at the top dose activity change, negative = growth inhibition, most hits filed as inhibitors; 420,000 tested, 15% active; AID 686978, 2013; note: nearly all actives have a fitted effect of over 55% in size
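Readout: luminescence from CellTiter-Glo after 30 min in the dark at RT. Cells: DT40 Tdp1-/- with stable hTDP1, 400/well. Exposure: compounds alone, ≥48 hr, 37 °C.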
TDP1 cell CPT – qHTS for Inhibitors of human tyrosyl-DNA phosphodiesterase 1 (TDP1): qHTS in cells in presence of CPT; chicken DT40 Tdp1-/-;hTDP1 cells + 20 nM CPT, ATP luminescence, 48 h; Potency, µM (titrated, usually from 46.2 µM), for inactives: at the highest dose activity change, negative = growth inhibition, most hits filed as inhibitors; 420,000 tested, 12% active; AID 686979, 2013; note: nearly all actives have a fitted effect of over 55% in size
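Cell growth measured by CellTiter-Glo luminescence after a minimum 48 h, 37 C compound exposure with 20 nM CPT in Tdp1-knockout DT40 cells stably expressing hTDP1, seeded 400/well; qHTS titration format.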
KB-V1 MDR tox – qHTS assay for MDR1-selective chemotherapeutics: Primary screen using the drug-selected MDR subline cells KB-V1; KB-V1 MDR cells viability, CellTiter-Glo, 72 h; Potency, µM (top dose mostly 46.1 µM), hits mostly cytotoxic; 400,000 tested, 3.4% active; AID 1347076, 2019; note: nearly all actives have a fitted effect of over 60% in size
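Luminescent ATP read-out (CellTiter-Glo, 10 min) measures survival of drug-selected KB-V1 MDR cells after 72 h, 37 degrees C compound exposure. Medium: phenol-red-free DMEM, 10% FBS. Values from fitted concentration-response curves.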
HT1080-NT tox – qHTS for induction of synthetic lethality in tumor cells producing 2HG: qHTS for the HT-1080-NT fibrosarcoma cell line; HT-1080-NT fibrosarcoma viability, CellTiter-Glo ATP luminescence, 48 h; Potency, µM (titrated, usually from 46.1 µM), for the others: at the top dose activity, negative = less viability, hits mostly cytotoxic; 360,000 tested, 1.6% active; AID 686970, 2013;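 note: NT is the 2HG producing partner of a matched IDH1 knockdown line; 0% = DMSO-treated cells and -100% = media-only wells without cells; nearly all actives have a fitted effect of over 55% in size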
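Toxicity toward the 2HG-producing NT line was scored as %Activity, normalised to DMSO and no-cell wells, from CellTiter-Glo luminescence after 48 hours' treatment.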
KB-3-1 tox – qHTS assay for MDR1-selective chemotherapeutics: Primary screen using the parental adenocarcinoma cell KB-3-1; KB-3-1 viability, CellTiter-Glo ATP luminescence, 72 h; Potency, µM (top dose mostly 46.1 µM), hits mostly cytotoxic; 400,000 tested, 1.4% active; note: nearly all actives have a fitted effect of over 60% in size
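Cells are dispensed, compounds pinned in, plates held at 37 °C for 72 h, then CellTiter-Glo is added and luminescence read after 10 minutes. Cell line: parental KB-3-1 in phenol-red-free DMEM, 10% FBS.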
HT1080 IDH1KD tx – qHTS for induction of synthetic lethality in tumor cells producing 2HG: qHTS for the HT-1080-IDH1KD cell line | 360,000 tested, 2% active | HT-1080 IDH1 knockdown viability, ATP luminescence, 48 h | AID 686971, 2013 | Potency, µM (doses to about 46.1 µM), for inactives: at the top dose activity, negative = toxicity, most hits filed as cytotoxic;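 note: 0% = DMSO wells and -100% = cell-free medium wells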
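Assay cells: HT-1080 with IDH1 knockdown, 750 per well, RPMI/5% FBS. Exposure: 48 h at 37 °C following 2 h pre-incubation. Read: CellTiter-Glo luminescence; fitted concentration-response, curve class assigned.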
* marks the source's active call; other numbers are inactive results; i = inactive; ? = inconclusive; · = no result shown; ! = not confirmed by another sample. Compounds with a hit are over-represented: about 19% of the library has one in this group of screens. Calls come from the whole dose curve; as a rule, active = well fitted curve in the direction sought with a large enough effect; inconclusive = small, poorly fitted or top-dose-only effect, or another doubt; inactive = no such curve, though single readings can be large; an effect the other way counts as inactive or inconclusive. Unless noted, % is set by controls: 0 for no effect and ±100 for the full control effect; potency is the fitted concentration of half-maximal effect.

SMILES | DT40 TDP1 no CPT | TDP1 cell CPT | KB-V1 MDR tox | HT1080-NT tox | KB-3-1 tox | HT1080 IDH1KD tx
CCC1CN2CCc3cc(OC)c(OC)cc3C2CC1CC1NCCc2cc(OC)c(OC)cc21 (stereo unspecified) | 0.146µM* | 0.206µM* | · | · | · | ·
CN(C)CCCCCCN(C)C (tested in a mixture with another compound) | 2.8% | -6.0% | · | · | · | ·
OC(COCc1ccc(Cl)cc1)CN1CC=C(c2ccccc2)CC1 (stereo unspecified) | 10.3µM* | 16.4µM* | ? | -3.7% | ? | ?
CC(=O)NCC(=O)Nc1ccc(Br)cc1C(=O)c1ccccc1 | -24.5% | 4.1% | i | -0.2% | i | -1.1%
O=c1[nH]c(=O)n(C2CCCCC2)c(O)c1/C=C/C=Nc1ccccc1 | 0.5% | -3.1% | i | -5.1% | i | 14.2%
Cc1ccc(-c2n[nH]c(=S)n2-c2ccccc2)cc1 | ? | 14.1µM*! | i | 10.9% | ? | 12.5%
COC(=O)C1=C(c2cccc3c2S(=O)(=O)c2ccccc2-3)C[C@@H]2CC[C@H]1N2C(=O)N1CCOCC1 | ? | 23.1µM* | i | 8.0% | i | 9.1%
CCCCCC1C(=O)O[C@H](C)[C@@H](NC(=O)c2cccc(NC=O)c2O)C(=O)OC(C)C1OC(=O)CC(C)C (stereo partly specified) | 0.0461µM* | 0.0461µM* | · | · | · | ·
O=C(COc1ccccc1[N+](=O)[O-])N1CCN(CCc2ccccn2)CC1 | 3.6% | -2.6% | i | · | i | ·
S=C1NCCN1 | -8.2% | -6.2% | i | · | i | ·
CC(C)N1C(=O)/C(=C/C=C/c2ccco2)C(=O)N(Cc2ccco2)C1=O | 14.6µM* | 16.4µM* | ? | ? | ? | ?
Cn1ncc2c(NCc3ccc(F)cc3)ncnc21 | ? | ? | i | · | i | ·
COc1ccc(NC(=O)c2sc3nc4c(cc3c2N)N2CCC4CC2)cc1OC | 25.9µM* | ? | i | · | i | ·
COc1ccccc1-n1c(-c2ccoc2)nc2ccccc2c1=O | 18.4µM* | 11.6µM* | i | 1.0% | i | 0.8%
O[C@@H](Cc1ccncc1)C(Cl)(Cl)Cl | -24.1% | -4.3% | · | · | · | ·
O[C@@H]1CCCC[C@@H]1N1CCC(c2ccccc2)CC1 | 8.4% | -2.8% | · | · | · | ·
CCc1c(C(=O)OC)ncc2[nH]c3cc(OC)c(OC)cc3c12 | 6.51µM* | 8.2µM* | · | · | · | ·
CCCCn1c(=O)c(C(=O)Nc2cccc(C)c2)c(O)c2ccccc21 | 4.61µM* | 5.8µM* | ? | 13.0% | ? | 10.4%
Cc1ccc2oc(=O)n(CCC(=O)Nc3ccc(N4CCOCC4)cc3)c2c1 | ? | -2.3% | ? | 11.2% | i | 3.8%
CCOC(=O)C(C)Oc1cc(C)cc2oc(=O)c3c(c12)CCCC3 (stereo unspecified) | -21.3% | -27.4% | 10.3µM* | -1.4% | i | -7.9%
COC(=O)C1=C(c2ccc(OC(F)(F)F)cc2)C[C@@H]2CC[C@H]1N2C(=O)NC1Cc2ccccc2C1 | ? | 23.1µM* | i | 0.0% | i | 0.0%
CCOC(=O)C(NC(=O)C(Cc1ccc(N(CCCl)CCCl)cc1)NC(C)=O)C(C)C (stereo unspecified) | 5.6% | 1.3% | i | 19.7% | i | 0.7%
Cn1c(O)c(C(=Nc2ccccc2)SCc2ccccc2Cl)c(=O)n(C)c1=O | 8.2µM* | 5.8µM* | ? | ? | 18.4µM* | 13µM*
COc1cc(C(C#N)N2CCOCC2)ccc1O (stereo unspecified) | -0.5% | 4.5% | i | ? | i | 3.0%
COc1ccccc1NC(=O)Cn1c(=O)n(-c2cccc(Cl)c2)c(=O)c2sc3ccccc3c21 | 6.51µM* | 13µM* | i | · | i | ·
SMILES | DT40 TDP1 no CPT | TDP1 cell CPT | KB-V1 MDR tox | HT1080-NT tox | KB-3-1 tox | HT1080 IDH1KD tx
C=CCn1c(O)c(/C(C)=N/N2CCCCCC2)c(=O)[nH]c1=O | ? | ? | i | 7.1% | i | 7.9%
COC(=O)c1c(C)n(Cc2ccccc2)c2ccc(O)cc12 | -13.9% | -24.3% | i | -22.4% | i | -14.7%
COC(=O)c1ccc(N=C(c2ccccc2)c2c(O)n(C)c(=O)n(C)c2=O)cc1 | 23.1µM* | ? | i | ? | i | ?
CN1CC[C@@]2(CCCN(C(=O)c3ccco3)C2)C1 | 2.4% | 2.8% | · | · | · | ·
COC(=O)C1=C(c2cccc(Cl)c2)C[C@@H]2CC[C@H]1N2C(=O)NCC1CC1 | ? | 16.4µM* | i | 13.6% | i | -1.8%
O=C(NN=Cc1ccc(N(CCCl)CCCl)cc1Cl)c1cccnc1 | 23.1µM* | ? | i | -11.3% | i | -15.7%
CCOC(=O)CNC(=O)N1Cc2cc(-c3cccc(F)c3)ccc2-n2nncc2C1 | -12.2% | -40.3% | i | 6.5% | i | 5.9%
CCC1(C)OC(c2ccccc2)=C/C(=C/C=C2C(=O)NC(=O)NC2=O)O1 (stereo unspecified) | ? | ? | i | -3.3% | i | -17.9%
C[C@@H]1COc2cccc(N3CCN(C)CC3)c2S(=O)(=O)N1 | -1.0% | -2.7% | i | 19.6% | i | 8.9%
CCCCn1c(=O)c(C=Nc2cccnc2Cl)c(O)n(CCCCl)c1=O | -15.6% | -6.6% | i | -0.5% | i | -1.3%
COC(=O)C1=C(c2cccc(C#N)c2)C[C@@H]2CC[C@H]1N2C(=O)N1CCC(O)CC1 | -6.8% | 5.1% | i | 12.1% | i | 12.5%
CN1CCCN(c2ccc([N+](=O)[O-])nc2)CC1 | 0.3% | 17.4% | i | 2.6% | i | 7.9%
COc1nc2ccccc2c(=O)n1-c1ccc(Cl)cc1 | -24.6% | ? | i | 6.0% | i | 2.3%
O=C(Nc1ccon1)c1cccn(Cc2cccc(Cl)c2)c1=O | -0.9% | -21.7% | · | · | · | ·
COc1cc2nc(CN3CC=C(c4ccccc4)CC3)[nH]c(=O)c2cc1OC | 18.4µM* | ? | ? | 1.4% | 7.31µM* | 1.1%
